Whole data set: some 68,000 sequences, median “fluorescence intensity (a.u.)” near 9,100, cut for the highest 2% near 16,000. Shown is part of a subset that was picked to be rich in the highest values.
What follows are sequences tested against OsWRKY34 (Oryza sativa, UniProt Q0JBA9 1-250) (assay: protein-binding microarray (RPBM); PBS, 2% BSA, 51.3 ng/ul salmon testes DNA, 50 uM zinc acetate, 200 nM TF, 25 C, 1 h; high values mean tight binding). Conditions: protein: recombinant; tags: N-terminal polyhistidine and DsRed monomer fusion (pET32a); label: CyDye5-dUTP incorporated in the synthesized complementary strand; 3' TTTTT single-stranded linker to array surface; dsDNA, one strand shown.
OsWRKY34, sequence (Q0JBA9 entry or part of it): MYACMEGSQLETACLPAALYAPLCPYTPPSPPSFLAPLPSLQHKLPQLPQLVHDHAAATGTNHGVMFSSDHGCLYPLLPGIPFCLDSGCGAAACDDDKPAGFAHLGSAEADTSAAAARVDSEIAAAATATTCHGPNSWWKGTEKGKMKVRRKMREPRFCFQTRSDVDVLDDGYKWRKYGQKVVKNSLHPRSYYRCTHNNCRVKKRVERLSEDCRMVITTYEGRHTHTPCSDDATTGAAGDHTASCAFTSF
How it was run: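 The binding signal is fluorescence intensity per feature, in arbitrary units, read on an Axon 4000B scanner. Polyhistidine- and DsRed-tagged transcription factors (N-terminal fusions) from E. coli BL21-CodonPlus were purified on Ni–NTA and applied at 200 nM for 1 h at 25 °C to a double-stranded, BSA-blocked custom Agilent array in buffer with 50 µM zinc acetate.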

Point of comparison: “GGTTTGTTTGGAGGCGCAATGTTTCTCACCCTGTCGTTCCCGGAGTCACCTAGTGCAG”, binding signal 12700 fluorescence intensity (a.u.). Against it:
- AGGTCTTTTTCACGTCGCAACCATGGCTTCAAATTTTGCTCGGAGTCACCTAGTGCAG — lower, 11900 fluorescence intensity (a.u.)
- CTCGCCTGACCCTGTCAAACGCCGGGCCGCGGACCCCGCCCGGAGTCACCTAGTGCAG — lower, 8970 fluorescence intensity (a.u.)
- GAGCTTATAGGGTGGGTTGTGTCCATGGAGTAACTATTATCGGAGTCACCTAGTGCAG — higher, 18600 fluorescence intensity (a.u.)
- TCGTGGGAAGGGCAAAGAAAAGACGGGGTGGTGGGCATCGCGGAGTCACCTAGTGCAG — lower, 8420 fluorescence intensity (a.u.)
- GGTGACGGCTGGTGTGGGTGTAGGGTGGCCGCGCGGTACGCGGAGTCACCTAGTGCAG — lower, 9460 fluorescence intensity (a.u.)
- GAGCTTGGGGTTGTGTATGGTGGTGGTGGTGTGGTAGCTACGGAGTCACCTAGTGCAG — higher, 33200 fluorescence intensity (a.u.)
- CTGTTGTGTTGTGTTGTAATATGATTATGTGGGTGCTTATCGGAGTCACCTAGTGCAG — lower, 8390 fluorescence intensity (a.u.)
- TGATGTCTTATCTCGGGTCTCATCTTTTCGCTTATGCTTACGGAGTCACCTAGTGCAG — lower, 8990 fluorescence intensity (a.u.)
- AACAGTGGTATCGTTGTGTAGGGGTGGGCTGGCAAAAAGACGGAGTCACCTAGTGCAG — higher, 20000 fluorescence intensity (a.u.)
- TTTTGGGGTGGGTTTTGGTATCTGATGCTTACGGGCATCTCGGAGTCACCTAGTGCAG — higher, 18100 fluorescence intensity (a.u.)
- GGGGTTATGGTGGATTTGGTGCTTTGGGGCATTATGTTTACGGAGTCACCTAGTGCAG — higher, 13800 fluorescence intensity (a.u.)
- CGTAGGTAAGTAGGGTTATTATAGTTATTTGTGTATATATCGGAGTCACCTAGTGCAG — lower, 9300 fluorescence intensity (a.u.)
- TGCTTGTGGTTTGTATGGAGTTTGGGTGAAGTGTCACGTACGGAGTCACCTAGTGCAG — lower, 9660 fluorescence intensity (a.u.)
- GGGCTAGTGTTTTTATGGTGTGGTTGGGGATTCAGCTTGCCGGAGTCACCTAGTGCAG — lower, 11600 fluorescence intensity (a.u.)
- ATTCAGTGGATCCTGCTGCTCAAACTTTGCTGACTGAATTCGGAGTCACCTAGTGCAG — lower, 8820 fluorescence intensity (a.u.)
- CATCTTTGTGGTTGTGTGGGTGTGTGTGTATATATATACCCGGAGTCACCTAGTGCAG — lower, 8180 fluorescence intensity (a.u.)
- TGCTGCTACTACATGTGGTGTGGGTGGTATGGTAGGGCCCCGGAGTCACCTAGTGCAG — lower, 9060 fluorescence intensity (a.u.)
- GCTTACTGGTTATGGTTGGTAGGGTTGGACGTGTAACAGACGGAGTCACCTAGTGCAG — higher, 20900 fluorescence intensity (a.u.)
- AGGAGGTGTAGTAGGGTAGTGTAGGAGGTGTAGTGGAGTACGGAGTCACCTAGTGCAG — lower, 8450 fluorescence intensity (a.u.)
- GGCTGTTGGGTTTGTGGGCTTGTGCTAGGCGTCCCAGCTACGGAGTCACCTAGTGCAG — higher, 17800 fluorescence intensity (a.u.)
- GGGTTGATGTGTGGTGAAGGGTAGGTAATTTGTAGGAGTACGGAGTCACCTAGTGCAG — lower, 10800 fluorescence intensity (a.u.)
- GGGATGGGTAGGGGTGGGTTGTGCTGTATTATACTACACCCGGAGTCACCTAGTGCAG — higher, 19200 fluorescence intensity (a.u.)
- TTACCTTAGATTTGGTAGGGCTGGTTAGGGCTGGTTGGAGCGGAGTCACCTAGTGCAG — lower, 8680 fluorescence intensity (a.u.)
- TGATGTGTGGGTGGTGGTGGTGGTGTGCCTTGTGTAGGTACGGAGTCACCTAGTGCAG — higher, 20800 fluorescence intensity (a.u.)
- GGGTTTTGCTTTTGCTGTTGTCTTGGGCTTGGGCCTTTGCCGGAGTCACCTAGTGCAG — lower, 8660 fluorescence intensity (a.u.)
- TGTAGCTTACTGCTTTGGTTTGGGCTGGTTGTGGATTGGACGGAGTCACCTAGTGCAG — lower, 11900 fluorescence intensity (a.u.)
- CTTGGGCGTCTTGTGTTTGTGGGTGAGGTAGCCAGCTGCCCGGAGTCACCTAGTGCAG — lower, 9910 fluorescence intensity (a.u.)
- CCTCGTACGTGTTGGTGTTGCCAAGCCCAAGCCAGTAGTACGGAGTCACCTAGTGCAG — lower, 8990 fluorescence intensity (a.u.)
- CACGCTTCGTCGTCGGATCGGGACGCCTTGCTGCCTCTGCCGGAGTCACCTAGTGCAG — lower, 8170 fluorescence intensity (a.u.)
- ACTACATCCGCGCACCTGCTTTGCTCGTCGACGATTATAACGGAGTCACCTAGTGCAG — higher, 12900 fluorescence intensity (a.u.)
- TGTGGATGAGTGTGTGTGTGTGGAGATCAGTGGGAGACCACGGAGTCACCTAGTGCAG — lower, 8170 fluorescence intensity (a.u.)
- AAGGGTGTATTTATTGGTGCAATAGCGTTTTTGTTTGACCCGGAGTCACCTAGTGCAG — lower, 8690 fluorescence intensity (a.u.)
- AGGGAGGAGTACATCTAGTAGTATAGGGGAGAGGGTGGGCCGGAGTCACCTAGTGCAG — lower, 11500 fluorescence intensity (a.u.)
- TGGGGTATGTGTGCTTGGTTATGTGTGCATCTTAGTTATACGGAGTCACCTAGTGCAG — higher, 19300 fluorescence intensity (a.u.)
- CTGATTCATTATACTAGGAGGGGTGGGAGGGAGGGAGTACCGGAGTCACCTAGTGCAG — higher, 18800 fluorescence intensity (a.u.)
- CTGTATTCATTAGGGTGGGACTGTATACTATAGTTATTATCGGAGTCACCTAGTGCAG — higher, 15700 fluorescence intensity (a.u.)
- TAATTACCTCTCTTTAGTTTTGGGGTATGTGTGCTTGGTTCGGAGTCACCTAGTGCAG — lower, 9680 fluorescence intensity (a.u.)
- AGAGCTTAATTTGGTATGTGTGTGTATATATATATATATACGGAGTCACCTAGTGCAG — lower, 8150 fluorescence intensity (a.u.)
- TATAGGTCCCACGCTATCTCAGTCGCCACATCAGCTAAAACGGAGTCACCTAGTGCAG — lower, 8690 fluorescence intensity (a.u.)
- TTTTAAGTATAATTTCTCTATAATTTGACAATGTGGTGCTCGGAGTCACCTAGTGCAG — lower, 8550 fluorescence intensity (a.u.)
- TTTGTTTTGAGCCGAACAAATCGGTAGTCAGTGGGCGGGGCGGAGTCACCTAGTGCAG — lower, 11900 fluorescence intensity (a.u.)
- TGATCTTTTGTTTCCTGCTTGGTATAGTATAAGCTCTCATCGGAGTCACCTAGTGCAG — lower, 8800 fluorescence intensity (a.u.)
- TTTTCTTTTTTCCCGCACTTTCTTTTCTTCCCGGAGATGTCGGAGTCACCTAGTGCAG — lower, 8400 fluorescence intensity (a.u.)
